According to ChEMBL document CHEMBL4513216, “Probing the Open Global Health Chemical Diversity Library for Multistage-Active Starting Points for Next-Generation Antimalarials” (ACS Infect Dis, 2020):
Hit rate of the full screen: of about 68,000 compounds, about 2,700 (4%) showed an effect of 50% or more. The sample as a whole holds a higher share of strong results than the screen did.

What follows are compounds tested on Plasmodium berghei (assay: Screen against P. berghei liver stage (PbLuc), transformed with Luciferase, at 2uM). Conditions: tested at 2 uM.
Assay type: functional, HepG2
With `Cc1c(C(=O)N(C)CC(F)(F)F)nnn1-c1ccccc1Cl` the INHIBITION was -20.76%.
For `CCN(CC)Cc1ccccc1NCc1c(C)noc1C`, the INHIBITION was 71.91%.
`CCN(CC)C(=O)[C@@H]1C[C@H](n2cc(-c3cccc(OC)c3)nn2)CN1` gave an INHIBITION of 36.28%.
With `CC(C)(C)OC(=O)N1CCN(C(=O)c2cnn3c2OCCC3)CC1` the INHIBITION was -14.01%.
`COCC(=O)Nc1nn(Cc2ccc(F)cc2)cc1Cl` gave an INHIBITION of -20.28%.
Compound `Cn1ccnc1CN1CCC(CNS(=O)(=O)c2cccnc2)C1` (stereo unspecified) has an INHIBITION of -43.75%.
Compound `CC(C#N)NS(=O)(=O)c1cccc(C(C)C)c1` (stereo unspecified) has an INHIBITION of 69.67%.
`O=C(NCC(O)(c1cccs1)C1CC1)NC1CCCCC1` (stereo unspecified) gave an INHIBITION of -11.54%.
`O=C(c1ccncc1)N1CCC2(CC1)C(=O)Nc1ccccc12` was tested, and the INHIBITION was 49.25%.
With `Cc1csc(C(Cc2ccsc2)NC(=O)CN(C)Cc2cccnc2)n1` (stereo unspecified) the INHIBITION was 55.29%.
For `Cn1ccnc1CN1CCc2ncnc(N3CCCC(C#N)C3)c2CC1` (stereo unspecified), the INHIBITION was 23.64%.
`O=C1N(CC2CCCCC2)CCCC1(O)CN1CCc2[nH]ncc2C1` (stereo unspecified) was tested, and the INHIBITION was 29.9%.
Compound `c1cncc(N2CCOCC3(CCCN(Cc4cccs4)C3)C2)c1` (stereo unspecified) has an INHIBITION of -26.24%.
`CC(C)Oc1cc(N2CCC(N3CCC(O)CC3)CC2)nc(N)n1` was tested, and the INHIBITION was 2.39%.
`Cc1cnn(CC(C)NCc2nc(-c3ccoc3)no2)c1` (stereo unspecified) gave an INHIBITION of 59.68%.
Work on `Cn1ccnc1CN1CCC2(CC(=O)N(c3ccccn3)C2)C1` (stereo unspecified) yielded an INHIBITION of 44.46%.
Compound `O=C(c1ccccn1)N1Cc2nccn2CC(COc2cccnc2)C1` (stereo unspecified) has an INHIBITION of -28.34%.
`Cc1cc(C)n(CC2CCCCN2CC(=O)NC2CCOCC2)n1` (stereo unspecified) was tested, and the INHIBITION was 27.5%.
`CN(C)CCN1CCO[C@H]2CCN(C(=O)c3cccs3)CC[C@@H]21` gave an INHIBITION of 33.11%.
Work on `O=C1CCC2(CCCN(c3ncc(Cl)cc3F)C2)CN1CC1CC1` (stereo unspecified) yielded an INHIBITION of -31.23%.
In the case of `CC(NC(=O)CCn1cccn1)c1ccc(-n2ccnn2)cc1` (stereo unspecified), the INHIBITION is reported as -33.92%.
In the case of `Cc1ncsc1CCN(C)C(=O)c1ccc(Cn2cnnn2)cc1`, the INHIBITION is reported as 89.46%.
In the case of `CCc1ccc2c(c1)C(CCNC(=O)CCc1ccsc1)C(=O)N2` (stereo unspecified), the INHIBITION is reported as 57.16%.
In the case of `OCCOCCN1CCCC1c1cccc(Cl)c1` (stereo unspecified), the INHIBITION is reported as -17.64%.
Compound `Cn1ccnc1CN1CCN(Cc2ccc(C#N)cc2)CC1` has an INHIBITION of -19.95%.
`CN1CC(=O)N(c2ccsc2)CC12CCN(C(=O)c1ccccc1)C2` (stereo unspecified) was tested, and the INHIBITION was 37.45%.
In the case of `COCCNC(=O)Nc1ccc(-c2nc(C(C)C)no2)cc1`, the INHIBITION is reported as 58.53%.
Compound `COc1ccc(C(CC(=O)O)NC(=O)CCc2cccs2)cc1OC` (stereo unspecified) has an INHIBITION of 36.38%.
`O=C(C1CCCO1)N1CCC(n2cc(-c3ccc(F)cc3)nn2)CC1` (stereo unspecified) was tested, and the INHIBITION was 31.51%.
`CCc1nc(CN2CCOC(Cn3nc(C)cc3C)C2)no1` (stereo unspecified) gave an INHIBITION of -7.73%.
For `CCC(CC)c1cc(CNC(=O)N2CCCC(N(C)C)C2)on1` (stereo unspecified), the INHIBITION was 28.23%.
`NC(=O)c1nc2c(s1)CCN(Cc1ccccc1)CC2` gave an INHIBITION of -14.74%.
With `CN1CCc2[nH]cnc2C12CCN(Cc1ccc(S(C)(=O)=O)cc1)CC2` the INHIBITION was 18.54%.
`CN(C)S(=O)(=O)N1C[C@H]2CC[C@@H](C1)N(Cc1ccc3c(c1)OCCO3)C2` gave an INHIBITION of 8.48%.
Work on `CC(C)(C)n1cc(C(=O)O)c(-c2ccc(F)cc2F)n1` yielded an INHIBITION of 52.98%.
Compound `CCN(CC)C(=O)[C@@H]1C[C@@H](n2cc(-c3ccccn3)nn2)CN1` has an INHIBITION of 38.67%.
`COc1ncccc1NC(=O)N1CCC(c2ccc(O)cc2)CC1` showed an INHIBITION of -14.28%.
`CCc1nnc(C(C)N2CCN(CCC(=O)NC3CC3)CC2)o1` (stereo unspecified) gave an INHIBITION of 35.61%.
With `CC(C)(C)c1coc([C@@H]2COCCN2Cc2ccccc2)n1` the INHIBITION was 18.4%.
`CC(=O)N1CCN(C(=O)CCc2cc(Br)cs2)CC1` showed an INHIBITION of 26.74%.
Compound `CCCn1cc(Cl)c(C(=O)N2C[C@H]3CC(OC)C[C@H]3C2)n1` (stereo partly specified) has an INHIBITION of -13.75%.
`CC(=O)N1CCCN(C(=O)c2cnn(-c3ccccc3Cl)c2)CC1` gave an INHIBITION of 82.5%.
`Cc1ccccc1-n1c(C)cc(C(=O)N2CCn3c(C)nnc3C2)c1C` showed an INHIBITION of -61.5%.
`COc1cc(N2CCC3(CCCN(C(=O)c4cccnc4)C3)C2)ncn1` (stereo unspecified) showed an INHIBITION of -15.29%.
Work on `Cc1ncoc1C(=O)N1CCOC(CC2CCCCC2)C1` (stereo unspecified) yielded an INHIBITION of -78.64%.
In the case of `COC(=O)C(NC(=O)COC1CCCCC1)c1ccccc1` (stereo unspecified), the INHIBITION is reported as 54.52%.
With `Cc1noc(C)c1-c1cncc(C2CCCN2Cc2cc[nH]n2)n1` (stereo unspecified) the INHIBITION was 46.98%.
`N#Cc1cccc(OCCN2CCCC2C(=O)N2CCSCC2)c1` (stereo unspecified) showed an INHIBITION of 9.04%.
Work on `COc1ncc(C(=O)N2CCC3(CC2)C(=O)Nc2ccccc23)cn1` yielded an INHIBITION of 50.32%.
For `COC(=O)CCC(=O)Nc1ccc(Br)c(C)n1`, the INHIBITION was 11.88%.
With `O=C(C1CC1)N1CCN(C(=O)C2CC(=O)N(c3ccccc3Br)C2)CC1` (stereo unspecified) the INHIBITION was 10.42%.
With `O=S(=O)(NC1CCC12CCN(CC1CCOCC1)CC2)c1ccccc1` (stereo unspecified) the INHIBITION was 51.36%.
`CN(C)[C@H]1CCCCN(C(=O)c2cccc(-c3cccc(F)c3)c2)C1` showed an INHIBITION of 36.79%.
Compound `COc1ccc(SC(C)C(=O)N2CCC(NC(=O)C3CC3)CC2)cc1` (stereo unspecified) has an INHIBITION of 61.74%.
In the case of `CC(NCC1CCN(CCO)CC1)c1ccc(F)c(Cl)c1` (stereo unspecified), the INHIBITION is reported as -111.19%.
Compound `CCc1ccc(CN2CCc3ncnc(N4CCOCC4)c3CC2)o1` has an INHIBITION of -21.37%.
Compound `CCc1n[nH]c(SCC(=O)N2CCc3[nH]nc(C4CCC4)c3C2)n1` has an INHIBITION of 23.45%.
With `CCc1nc(CN2CCCC(NCc3cnc(C)s3)C2)no1` (stereo unspecified) the INHIBITION was 77.57%.
`CCN1C(=O)CCCC12CCCN(C(=O)c1occc1C)C2` (stereo unspecified) showed an INHIBITION of 46.87%.
`CN(C)CC1(O)CCCN(c2noc(-c3ccccc3)n2)CC1` (stereo unspecified) was tested, and the INHIBITION was 12.55%.
For `Cc1cc(CNC(=O)N2CCN(Cc3ccccc3)C[C@H]2C)on1`, the INHIBITION was -4.53%.
`Cc1cc(NC(=O)CN(C)CC2CCCN2c2cccnn2)n(C)n1` (stereo unspecified) showed an INHIBITION of 51.03%.
With `Cc1ccc(CN2C[C@H]3CN(C(=O)c4ccno4)CCN3C2=O)cc1` the INHIBITION was 2.66%.
In the case of `CC(C)(C)C(O)CN1CCN(Cc2cccc(C#N)c2)CC1` (stereo unspecified), the INHIBITION is reported as -4.89%.
With `CC1CCN(CCCNC(=O)NC(C)c2nncn2C)CC1` (stereo unspecified) the INHIBITION was 6.3%.
`CN(Cc1noc(C2CC2)n1)C1CCN(CCn2cc(C#N)cn2)C1` (stereo unspecified) gave an INHIBITION of -9.17%.
For `CCn1cnnc1CNC(=O)N1CCN(c2ccccc2OC)CC1`, the INHIBITION was 33.61%.
For `CCS(=O)(=O)c1ccc2oc([C@H]3CCN(Cc4cccnc4)C3)nc2c1`, the INHIBITION was 16.12%.
`CC(C)c1ccc(OCCC(=O)N2CCCC(C(N)=O)C2)cc1` (stereo unspecified) gave an INHIBITION of 52.47%.
`CCn1cnnc1C1CCN(C(=O)c2c(C)oc(C)c2C)CC1` gave an INHIBITION of -11.32%.
`CCNC(=O)[C@@H]1C[C@H](NC(=O)c2cncnc2C)CN1Cc1ccsc1` was tested, and the INHIBITION was 12.78%.
`COCc1cc(CC2(NC3CCCCC3)COC2)no1` was tested, and the INHIBITION was -9.98%.
`CCn1cc(S(=O)(=O)Nc2nc3c(s2)CC(C)CC3)cn1` (stereo unspecified) gave an INHIBITION of 32.56%.
With `Cc1nccn1-c1ccc(NC(=O)C2CCCN2Cc2ccoc2)cc1` (stereo unspecified) the INHIBITION was 29.13%.
`Cc1cccc(NC(=O)N2CCC3(CC(=O)N(c4ccsc4)C3)C2)c1` (stereo unspecified) showed an INHIBITION of 1.29%.
With `O=c1cc(Cn2ccnc2)nc2n1CCCN(Cc1ccco1)C2` the INHIBITION was -0.18%.
In the case of `CCN1C[C@@H]2C[C@H](C(=O)NCc3cccnc3)[C@H](C1)O2`, the INHIBITION is reported as -19.81%.
Compound `O=C1[C@@H]2CCN(Cc3ccncc3)C[C@@H]2OCCN1c1ccccc1` has an INHIBITION of 2.71%.
Compound `O=C(Nc1ccc2c(c1)OCO2)N1CCN(CCn2cccn2)CC1` has an INHIBITION of 43.57%.
Compound `CC(C)COC(C)C(=O)NCCNS(C)(=O)=O` (stereo unspecified) has an INHIBITION of 52.74%.
Compound `O=S(=O)(Cc1ccc(F)c(Cl)c1)NC(CO)c1ccco1` (stereo unspecified) has an INHIBITION of 26.62%.
Work on `NC(=O)CN1CCC(C(=O)NCCn2cc(Cl)cn2)CC1` yielded an INHIBITION of -10.84%.
In the case of `O=C(c1cccn1Cc1cccs1)N1CCN(C2CC2)CC1`, the INHIBITION is reported as -14.3%.
`COc1ccccc1OCCNCc1c(C(C)C)nn(C)c1N(C)C` was tested, and the INHIBITION was 7.64%.
Compound `CN1[C@@H](CCC(=O)NCc2ccc(F)cc2)CNC(=O)[C@H]2NCC[C@H]21` has an INHIBITION of 4%.
`COCc1nc(C(=O)N2CCN(Cc3ccsc3)CC2)cs1` showed an INHIBITION of 8.93%.
`CC(C)c1nnc2n1CCN(C(=O)c1ccc3c(c1)CCC3)C2` was tested, and the INHIBITION was 9.17%.
`COc1cccc(CCC2CCCN(C(=O)c3ccc(OC)o3)C2)c1` (stereo unspecified) was tested, and the INHIBITION was 38.67%.
In the case of `COCCN1CCN(C(C)C(=O)Nc2ccnn2C(C)C)CC1` (stereo unspecified), the INHIBITION is reported as 23.86%.
`Cc1cc2nc(CO[C@H]3CN(C4CCN(C)CC4)C[C@H]3F)[nH]c2cc1C` gave an INHIBITION of 50.7%.
With `Cc1ccccc1CN(C)C(=O)CN1CCOC(Cn2cncn2)C1` (stereo unspecified) the INHIBITION was 2.07%.
Work on `Cc1cc(N2CCCC2)c(C#N)c(C)n1` yielded an INHIBITION of -27.68%.
Work on `N#CCCn1cnc2c(F)cc(Br)cc2c1=O` yielded an INHIBITION of -23.16%.
With `Cc1nn(C)c(Cl)c1C1CCCN1C(=O)c1csnn1` (stereo unspecified) the INHIBITION was 75.98%.
`O=C(Nc1cc(F)ccc1OCC1CCCO1)N1CCCC1` (stereo unspecified) showed an INHIBITION of -5.1%.
With `CN(Cc1cn2c(n1)CN(Cc1ccc(F)cc1)CC2)Cc1ccco1` the INHIBITION was 9.98%.
With `CC(C)(C)CN1CCC[C@H]1c1nc(-c2cncnc2N)no1` the INHIBITION was -10.21%.
Compound `Cc1ccc(CN2CC[C@H]3CO[C@H](CN(C)Cc4ccco4)[C@H]3C2)s1` has an INHIBITION of 59.03%.
With `CC(=O)N1CCN(C(=O)NC(C)Cn2ccnc2)CC1` (stereo unspecified) the INHIBITION was 14.47%.
`O=C(NCC1CCCN1CCc1ccccc1)NCC1(O)CCC1` (stereo unspecified) was tested, and the INHIBITION was 57.34%.
With `CC(C)(C)c1noc(CCCC(=O)NCC2CCS(=O)(=O)C2)n1` (stereo unspecified) the INHIBITION was -12.82%.
Compound `COc1ccccc1C1=NOC(CC2(C(=O)O)CCOCC2)C1` (stereo unspecified) has an INHIBITION of 8.89%.
Compound `CN1C(=O)CCC12CCCN(C(=O)c1ccncc1F)C2` (stereo unspecified) has an INHIBITION of -39.56%.
`COCc1cc(N2CCOC(c3ccc(Cl)c(Cl)c3)C2)ncn1` (stereo unspecified) was tested, and the INHIBITION was -16.62%.
`CCc1nc(CN(C)c2nccc(N3CCCC(O)C3)n2)no1` (stereo unspecified) gave an INHIBITION of 11.38%.
Compound `O=C(c1cc(=O)n(-c2ccccc2)[nH]1)N1CCOCC(O)C1` (stereo unspecified) has an INHIBITION of 4.12%.
